Assay outcomes: PubChem, National Center for Advancing Translational Sciences (NCATS)
Compounds with a hit are over-represented: about 19% of the library has one in this group of screens.
KB-3-1 tox – kills parental KB-3-1 adenocarcinoma cells | KB-3-1 viability, CellTiter-Glo ATP luminescence, 72 h | Potency, µM (titrated, usually from 46.1 µM), usual class: cytotoxic | hit rate 1.4% among 400,000; also: nearly all actives have a fitted effect of over 60% in size
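KB-3-1 cells, DMEM (no phenol red) + 10% FBS; compound by pin transfer, 72 h, 37 °C. Readout: CellTiter-Glo luminescence after 10 min. Data normalized, curve-fitted.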
KB-V1 MDR tox – kills drug-selected multidrug resistant KB-V1 cells. hit rate 3.4% among 400,000. KB-V1 MDR cells viability, CellTiter-Glo, 72 h. AID 1347076. Potency, µM (doses to about 46.1 µM), usual class: cytotoxic; also: nearly all actives have a fitted effect of over 60% in size
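In this primary screen, KB-V1 cells overexpressing P-gp are incubated with library compounds (lowest to highest concentration) for 72 h at 37 degrees C before a luminescent ATP viability read.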
HT1080 IDH1KD tx – toxicity to HT-1080 IDH1 knockdown cells (counter line); Potency, µM (top dose mostly 46.1 µM), without a hit: at the top dose activity, negative = toxicity, hits mostly cytotoxic; hit rate 2% among 360,000; HT-1080 IDH1 knockdown viability, ATP luminescence, 48 h;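 also: 0% = DMSO wells and -100% = cell-free medium wells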
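IDH1KD HT-1080 cells, 750/well, RPMI + 5% FBS; compound pinned after 2 h settling; 48 h, 37 °C; CellTiter-Glo luminescence; % activity normalised to DMSO and no-cell wells; curves fitted, classed by r2 and efficacy.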
HT1080-NT tox – kills 2HG-producing HT-1080-NT fibrosarcoma cells | HT-1080-NT fibrosarcoma viability, CellTiter-Glo ATP luminescence, 48 h | Potency, µM (series often up to 46.1 µM), without a hit: at the highest dose activity, negative = less viability, usual class: cytotoxic | hit rate 1.6% among 360,000 | AID 686970;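 also: NT is the 2HG producing partner of a matched IDH1 knockdown line; 0% = DMSO-treated cells and -100% = media-only wells without cells; nearly all actives have a fitted effect of over 55% in size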
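Viability by CellTiter-Glo luminescence after 48 h compound exposure at 37C of HT-1080-NT cells (750/well, RPMI, 5% FBS). % activity scaled between DMSO wells and medium-only wells, then curve-fitted and categorized by curve class.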
DT40 TDP1 no CPT – qHTS for Inhibitors of human tyrosyl-DNA phosphodiesterase 1 (TDP1): qHTS in cells in absence of CPT | DT40 Tdp1-/- hTDP1 cells, no CPT, ATP luminescence, 48 h | Potency, µM (highest dose often 46.2 µM), inactives show at the highest dose activity change, negative = growth inhibition, actives largely listed as inhibitors | hit rate 15% among 420,000; also: nearly all actives have a fitted effect of over 55% in size
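Readout: luminescence from CellTiter-Glo after 30 min in the dark at RT. Cells: DT40 Tdp1-/- with stable hTDP1, 400/well. Exposure: compounds alone, ≥48 hr, 37 °C.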
DT40 TDP1 CPT – DT40-hTDP1 cell growth loss with CPT | chicken DT40 Tdp1-/-;hTDP1 cells + 20 nM CPT, ATP luminescence, 48 h | Potency, µM (series often up to 46.2 µM), inactives show at the top dose activity change, negative = growth inhibition, actives largely listed as inhibitors | hit rate 12% among 420,000 | AID 686979; also: nearly all actives have a fitted effect of over 55% in size
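Chicken DT40 Tdp1-/- cells complemented with human TDP1, 400 cells/well, exposed to compounds plus 20 nM camptothecin for at least 48 h at 37 C; viability read as ATP content by CellTiter-Glo luminescence.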
An asterisk follows results filed as active; i = inactive; ? = inconclusive; nt = not tested or not shown; [ ] = dose if it differs, or a comment. Calls follow the shape of the dose curve; as a rule, active = well fitted curve in the direction sought with a large enough effect; inconclusive = small, poorly fitted or top-dose-only effect, or another doubt; inactive = no such curve, though single readings can be large; an effect the other way counts as inactive or inconclusive. Unless noted, % is scaled to controls: 0 for no effect and ±100 for the full control effect; potency is read from the fitted curve at half-maximal effect.

SMILES	KB-3-1 tox	KB-V1 MDR tox	HT1080 IDH1KD tx	HT1080-NT tox	DT40 TDP1 no CPT	DT40 TDP1 CPT
CCOc1ccccc1OCCCC(=O)N1CCN(S(=O)(=O)c2ccc(Cl)cc2)CC1	i	i	-2%	-1%	18µM*	?
COc1ccc(N2CCN(CCCNC(=O)c3ccc4nc(CCc5ccccc5)oc4c3)CC2)cc1	nt	nt	nt	nt	16µM*	15µM*
Cc1nc(-c2ccc(F)cc2)c(CC(=O)N(C)CC(=O)Nc2ccc(Cl)c(C(F)(F)F)c2)s1	i	i	16µM*	?	?	?
COCCCNC(=O)C[C@@H]1C[C@@]2(C(=O)OC)CCCCC=C2N(Cc2ccccc2)C1=O	i	i	1%	4%	-10%	-3%
Cc1nc(N2CCN(C)CC2)c2sc(=S)n(-c3ccccc3)c2n1	i	i	0%	-6%	?	?
COc1cc2nc3n(c(=O)c2cc1OC)-c1ncccc1C(=O)NC3Cc1ccccc1 (stereo not given)	i	i	-3%	-5%	-29%	-10%
N#CCc1ccc(NC(=O)c2cc(S(=O)(=O)N3CCOCC3)ccc2Cl)cc1	i	i	-3%	-1%	18µM*	16µM*
COc1ccccc1S(=O)(=O)Cc1ccc(C(=O)NC2CC2)o1	i	?	13%	3%	33%	-18%
Cn1nc(C(F)(F)F)c(-c2cccc(C(F)(F)F)c2)c1NC(=O)Nc1ccc(F)cc1	i	?	-17%	-16%	15µM*	16µM*
COc1c(Cl)ccc(Cl)c1C(=O)NC(=S)N1CCOCC1	i	i	-1%	11%	?	-6%
CC(=O)Nc1ccc(S(=O)(=O)N(Cc2ccco2)CC2CCCO2)cc1 (stereo not given)	i	?	20%	5%	?	-1%
NC(=O)c1ccc(NC(=O)COC(=O)c2cc3c(s2)CCC3)cc1	i	i	8%	5%	-23%	?
CC(Sc1n[nH]c(N)n1)C(=O)NC1CCCCC1C (stereo not given)	i	?	6%	19%	9%	-15%
CCOc1ccc(CN(CC)C(=O)Cc2c[nH]c3ccccc23)cc1OC	i	i	-13%	-16%	15µM*	?
C=CCn1c(=O)/c(=C/c2ccc(O)cc2)s/c1=C(/C#N)c1nnc2n1CCCCC2	i	i	18%	2%	23µM*	18µM*
Cc1ccc2nc(C3CCCN3Cc3nc(CCC(C)C)no3)[nH]c2c1 (stereo not given)	i	6.5µM*	-11%	-12%	?	?
COc1ccccc1CNC(=O)CSc1ncc(C(=O)Nc2ccccc2)c(=O)n1C	?	i	-7%	-1%	15µM*	16µM*
Cc1cn(C)c(CC(=O)Nc2cccc(C#N)c2)c1C(=O)O	i	?	nt	nt	0%	-20%
COc1ccc(NC2=NCCC2)cc1	i	i	21%	7%	0%	13%
COc1ccccc1-c1cccc(-c2nc(C(=O)N3CCCCC3)cc3c2[C@H](CCO)N(S(=O)C(C)(C)C)C3)c1 (stereo not given in full)	i	?	-8%	-7%	18µM*	21µM*
O=S(=O)(c1ccccc1)N1CCC2(CCCN(c3cccc(-c4ccccc4)c3)C2)CC1	nt	nt	nt	nt	-29%	5%
Cc1cccc(Cn2nnc3ccccc32)c1O	i	i	5%	9%	-22%	?
Cc1nn(Cc2ccccc2)c(C)c1NC(=O)CSc1nc2sc3c(c2c(=O)n1C)CCC3	9.2µM*	?	-9%	0%	18µM*	?
Cc1nc2cc(-c3ccccc3)nn2c(C)c1CCC(=O)NCCc1ccccc1	i	i	nt	nt	?	16µM*
